Reference: PMC7819943, “Rice protein-binding microarrays: a tool to detect cis-acting elements near promoter regions in rice”
The full ranking holds about 39,000 sequences; the median of “fluorescence intensity (a.u.)” is about 4,300, and the highest 2% start at about 39,000. Many of the other results were omitted from the sample, so the highest values are more common in it than they were.

molecular target: T1, OsSMF1 (Oryza sativa, UniProt Q6ZLB0 1-436); experiment: protein-binding microarray (RPBM); PBS, 2% BSA, 51.3 ng/ul salmon testes DNA, 50 uM zinc acetate, 200 nM TF, 25 C, 1 h; high values mean tight binding; settings: protein: recombinant; tags: N-terminal polyhistidine and DsRed monomer fusion (pET32a); chain copies: 2; label: CyDye5-dUTP incorporated in the synthesized complementary strand; 3' TTTTT single-stranded linker to array surface; dsDNA, one strand shown
T1 sequence: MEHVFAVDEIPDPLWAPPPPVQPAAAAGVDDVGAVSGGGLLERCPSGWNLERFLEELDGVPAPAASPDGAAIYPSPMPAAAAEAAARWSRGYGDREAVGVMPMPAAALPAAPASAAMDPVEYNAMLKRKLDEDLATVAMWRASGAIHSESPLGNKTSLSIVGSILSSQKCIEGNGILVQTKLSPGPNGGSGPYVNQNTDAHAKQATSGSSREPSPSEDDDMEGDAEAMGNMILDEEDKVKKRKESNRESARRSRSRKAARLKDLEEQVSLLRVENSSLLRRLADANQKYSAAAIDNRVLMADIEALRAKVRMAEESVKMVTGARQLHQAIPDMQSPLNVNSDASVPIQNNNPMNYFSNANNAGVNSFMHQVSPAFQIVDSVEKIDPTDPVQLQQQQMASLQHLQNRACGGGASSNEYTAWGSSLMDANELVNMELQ
Outline: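 Binding signal is defined as the fluorescence intensity of each feature in arbitrary units, read on an Axon 4000B scanner. Transcription factors with N-terminal polyhistidine and DsRed fusions came from E. coli BL21-CodonPlus and were purified on Ni–NTA. They were incubated at 200 nM for 1 h at 25 °C on a custom Agilent array that had been made double-stranded with Cy5-dUTP, with 50 µM zinc acetate present, and the array was washed.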

| Sequence | binding signal |
| --- | --- |
| TCCCGTCTCGTCCGTCGTCTCCTCCGCTCCTTGCGCCAAGCGGAGTCACCTAGTGCAG | 3200 fluorescence intensity (a.u.) |
| ACATGGGCCGCAATCAGGTCACGTGGCTAGGCCTTGGGCCCGGAGTCACCTAGTGCAG | 3230 fluorescence intensity (a.u.) |
| CCGACGAGGACGAGGCGGCGTGGTCGAAGCCGGCGGTCGGCGGAGTCACCTAGTGCAG | 42500 fluorescence intensity (a.u.) |
| TTCTTCTTGGTGGTGGTGGGGCCTGGAAACTATGTGACTTCGGAGTCACCTAGTGCAG | 4270 fluorescence intensity (a.u.) |
| CCGAGGCCCAATAAATTATGGGGTTGGCTCCAATAAATTACGGAGTCACCTAGTGCAG | 3940 fluorescence intensity (a.u.) |
| GCAACCACCGTGACGCCGCCGCGCGCCCACTGGAACACGTCGGAGTCACCTAGTGCAG | 5010 fluorescence intensity (a.u.) |
| TGGCGGTTTGGAAGGCGGTTTTGGCTGACGTGGCGTCTACCGGAGTCACCTAGTGCAG | 43800 fluorescence intensity (a.u.) |
| GCGCGCCGTCGTGGCGCTGGCGGCCACCACGGTGGTCACCCGGAGTCACCTAGTGCAG | 4120 fluorescence intensity (a.u.) |
| ATACACACATATCCGCGCCATTATAAATTTGACAGCATTTCGGAGTCACCTAGTGCAG | 3440 fluorescence intensity (a.u.) |
| CTCCCCACTCACTGCCAGGTGGGCCCACCTTGTCGGATTACGGAGTCACCTAGTGCAG | 3530 fluorescence intensity (a.u.) |
| CCCACGTGAGTAAGCTCCTCCCTGCTGGTTTGATTCCCTTCGGAGTCACCTAGTGCAG | 4650 fluorescence intensity (a.u.) |
| CCGAGCCACGTCGCGCCGCCGCCGCTGCTGTGCCGCCGCGCGGAGTCACCTAGTGCAG | 5650 fluorescence intensity (a.u.) |
| CAATATGACATTGTATATGTGAATTGAGTGTAACTTGGTTCGGAGTCACCTAGTGCAG | 3290 fluorescence intensity (a.u.) |
| GATCACTGTACTGTACAGAGGCTAGCTCTAGCTAGGTAGCCGGAGTCACCTAGTGCAG | 26000 fluorescence intensity (a.u.) |
| AAAATTATGTTGTCATTTTAATATATTTGAATAATACATTCGGAGTCACCTAGTGCAG | 3560 fluorescence intensity (a.u.) |
| GGCACTATAGATGTTTGGTTTCGCTGACGTGGCATTCTAGCGGAGTCACCTAGTGCAG | 49000 fluorescence intensity (a.u.) |
| ATTTATCATTATTAACTAATAATAACATTGATGTAATTAACGGAGTCACCTAGTGCAG | 3400 fluorescence intensity (a.u.) |
| ATACAAGACAAATCGATTAACATAAGATCGATATATCGCTCGGAGTCACCTAGTGCAG | 24700 fluorescence intensity (a.u.) |
| TATACAAGTCAGCTGCTGCTCGATCTTGTCATGAGAGCCCCGGAGTCACCTAGTGCAG | 5140 fluorescence intensity (a.u.) |
| GAGTTAGCAGTGTTGACCACGGTCAAGGTGCCACGTCATCCGGAGTCACCTAGTGCAG | 43000 fluorescence intensity (a.u.) |
| TGCGTGTTTGATGATATACACGTGCGTATATGTCTACCGTCGGAGTCACCTAGTGCAG | 3880 fluorescence intensity (a.u.) |

| Sequence | binding signal |
| --- | --- |
| CGCGGATCGGCCGCGAGGCGCACGTGGACATCACCACCAACGGAGTCACCTAGTGCAG | 4220 fluorescence intensity (a.u.) |
| CACACTGAGTCAGCTGCCACGTCGGATAAAACCGGAGTCACGGAGTCACCTAGTGCAG | 10500 fluorescence intensity (a.u.) |
| CGAACGAGAATTCATGGAATCCAAGAAAAGAGACACGTGTCGGAGTCACCTAGTGCAG | 5610 fluorescence intensity (a.u.) |
| TATGAGGGTATCAGGGTCGTTGAGGTCTCTCCTCCTACACCGGAGTCACCTAGTGCAG | 41000 fluorescence intensity (a.u.) |
| CAAATAGAACATAGCCATACGAAATGACTCACTAACCTCTCGGAGTCACCTAGTGCAG | 4910 fluorescence intensity (a.u.) |
| GCGCCACGTAGACGCCACGTCAGCCAAAACCGCCCTCCATCGGAGTCACCTAGTGCAG | 52000 fluorescence intensity (a.u.) |
| ACCGACGTTTAATCCCTGAGAGCCAGCCGTTGGCTGTGTACGGAGTCACCTAGTGCAG | 65500 fluorescence intensity (a.u.) |
| CGAGACTGACAAGGCATTCCAGACACTTAAACAAGCACTGCGGAGTCACCTAGTGCAG | 3350 fluorescence intensity (a.u.) |
| CAGGATGCCACGTCAGCGCCCTCTATCTCTTTCCCCTCCTCGGAGTCACCTAGTGCAG | 51300 fluorescence intensity (a.u.) |
| CTTTTCACGGATCCTAATTTTGACAGGCAAAGAAAGAAAGCGGAGTCACCTAGTGCAG | 41700 fluorescence intensity (a.u.) |
| TGGTAACTAAACTGCCATGTCAGGGACAGATCGACCAGTGCGGAGTCACCTAGTGCAG | 5160 fluorescence intensity (a.u.) |
| CTCTGTGCTGAAATGGTTAGGTATGTTTTCTTTCTGCTCTCGGAGTCACCTAGTGCAG | 40700 fluorescence intensity (a.u.) |
| TGGCGCCTCTCACCGCCACGTCGCCGCCGGCGAGGTGAAACGGAGTCACCTAGTGCAG | 20800 fluorescence intensity (a.u.) |
| CAAGGGAGGAGGGAGAAAGAAAAGGATGGGAGATTTGCTCCGGAGTCACCTAGTGCAG | 3290 fluorescence intensity (a.u.) |
| TCTCTCTCTCTCTCGCCATCGTCACTGCGGCTGCTGCTGCCGGAGTCACCTAGTGCAG | 3810 fluorescence intensity (a.u.) |
| TCTACTCCTAAATCCACATCATCTTTAGCAAAAGCAACAACGGAGTCACCTAGTGCAG | 4670 fluorescence intensity (a.u.) |
| CCTCTAGATCCTCTATGGTACTATATGTACAGTGCTGTTTCGGAGTCACCTAGTGCAG | 42900 fluorescence intensity (a.u.) |
| GCGAAGAACGCTTGCACTTGTGTGCAGCGACGCGCGAATTCGGAGTCACCTAGTGCAG | 4440 fluorescence intensity (a.u.) |
| AGTCCAAGAGCGTGACGCATGTTCGGTACCACGCGCACAACGGAGTCACCTAGTGCAG | 4740 fluorescence intensity (a.u.) |
| CACGCCAACTAGGATGGATAGATGGGCCACATGTATTCCACGGAGTCACCTAGTGCAG | 3530 fluorescence intensity (a.u.) |
| GCCTAGCCAGGATCGCCGCCGGCGGCGCCGCCGAGTCACACGGAGTCACCTAGTGCAG | 33100 fluorescence intensity (a.u.) |
